# Reference: paper PMC5540273 (PLoS ONE, 2017)
# Where “and” joins values, the source holds several entries; their conditions need not be identical. Identical values can stand only once. Like-named read-outs stand apart in the source and are kept apart here.
# Assays:
# [1] = test system: AAK1; conditions: concentration: 1 μM, replicates: in singlicate, n = 1
# [2] = test system: ABL1-nonphosphorylated; conditions: concentration: 1 μM, replicates: in singlicate; n = 1
# [3] = test system: ABL1-phosphorylated; conditions: concentration: 1 μM, replicates: in singlicate, n = 1
# [4] = test system: ABL2; conditions: concentration: 1 μM, replicates: in singlicate, n = 1
# [5] = test system: ACVR1B; conditions: concentration: 1 μM, replicates: in singlicate, n = 1
# [6] = test system: ACVR1; conditions: concentration: 1 μM, replicates: in singlicate; n = 1
# [7] = test system: ACVR2A; conditions: concentration: 1 μM, replicates: in singlicate; n = 1
# [8] = test system: ACVR2B; conditions: concentration: 1 μM, replicates: in singlicate, n = 1
# [9] = test system: ACVRL1; conditions: concentration: 1 μM, replicates: in singlicate; n = 1
# [10] = test system: T1, ADCK3; conditions: concentration: 1 μM, replicates: in singlicate, n = 1
# T1 construct: gene CABC1
# [11] = test system: ADCK4; conditions: concentration: 1 μM, replicates: in singlicate, n = 1
# [12] = test system: AKT1; conditions: concentration: 1 μM, replicates: in singlicate, n = 1
# [13] = test system: AKT2; conditions: concentration: 1 μM, replicates: in singlicate, n = 1
# [14] = test system: AKT3; conditions: concentration: 1 μM, replicates: in singlicate, n = 1
# [15] = test system: ALK; conditions: concentration: 1 μM, replicates: in singlicate, n = 1
# [16] = test system: T2, AMPK-alpha1; conditions: concentration: 1 μM, replicates: in singlicate, n = 1
# T2 construct: gene PRKAA1
# [17] = test system: T3, p38-alpha
# T3 construct: gene MAPK14
# [18] = test system: T4, p38-beta
# T4 construct: gene MAPK11
# [19] = test system: T5, YSK4
# T5 construct: gene MAP3K19
# 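Wherever %Inh is given: KINOMEscan kinase panel screen.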
# 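Wherever Kd is given: kd values determined as follow-up on hits from a single-replicate KINOMEscan panel screen.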
compound,measurement,setting,value
O=c1cc(N2CCOCC2)nc2n(Cc3cccc(Cl)c3Cl)c(C3CC3)nn12 [GSK2358994],%Inh,[1],14%
same,%Inh,[2],28%
same,%Inh,[3],20%
same,%Inh,[4],5%
same,%Inh,[5],0%
same,%Inh,[6],0%
same,%Inh,[7],0%
same,%Inh,[8],0%
same,%Inh,[9],9%
same,%Inh,[10],11%
same,%Inh,[11],0%
same,%Inh,[12],12%
same,%Inh,[13],0%
same,%Inh,[14],0%
same,%Inh,[15],0%
same,%Inh,[16],5%
Cc1cccc(Cn2ccn3c(=O)cc(N4CCOCC4)nc23)c1 [GSK2297542],%Inh,[1],15%
same,%Inh,[2],7%
same,%Inh,[3],0%
same,%Inh,[4],13%
same,%Inh,[5],0%
same,%Inh,[6],0%
same,%Inh,[7],0%
same,%Inh,[8],4%
same,%Inh,[9],6%
same,%Inh,[10],27%
same,%Inh,[11],44%
same,%Inh,[12],0%
same,%Inh,[13],4%
same,%Inh,[14],0%
same,%Inh,[15],36%
same,%Inh,[16],1%
COCCNC(=O)c1ccc(-c2cc(C(=O)NC3CC3)cc(F)c2C)cc1 [GW868318],Kd,[17],7.3 nM
same,Kd,[18],88 nM
same,%Inh,[1],0%
same,%Inh,[2],43%
same,%Inh,[3],28%
same,%Inh,[4],12%
same,%Inh,[5],17%
same,%Inh,[6],7%
same,%Inh,[7],12%
same,%Inh,[8],0%
same,%Inh,[9],9%
same,%Inh,[10],14%
same,%Inh,[11],0%
same,%Inh,[12],0%
same,%Inh,[13],15%
same,%Inh,[14],26%
same,%Inh,[15],51%
same,%Inh,[16],20%
NS(=O)(=O)c1cccc(-c2ccc3ncc(N4CCOCC4)nc3c2)c1 [GSK1535721],Kd,[19],3400 nM
same,%Inh,[1],26%
same,%Inh,[2],1%
same,%Inh,[3],0%
same,%Inh,[4],0%
same,%Inh,[5],0%
same,%Inh,[6],21%
same,%Inh,[7],0%
same,%Inh,[8],0%
same,%Inh,[9],0%
same,%Inh,[10],28%
same,%Inh,[11],9%
same,%Inh,[12],0%
same,%Inh,[13],4%
same,%Inh,[14],0%
same,%Inh,[15],6%
same,%Inh,[16],1%
O=C(Nc1n[nH]c2cc(-c3cccc(F)c3)ccc12)C1CC1 [SB-735464],Kd,[19],310 nM
same,%Inh,[1],26%
same,%Inh,[2],64%
same,%Inh,[3],43%
same,%Inh,[4],8%
same,%Inh,[5],10%
same,%Inh,[6],36%
same,%Inh,[7],32%
same,%Inh,[8],50%
same,%Inh,[9],4%
same,%Inh,[10],0%
same,%Inh,[11],0%
same,%Inh,[12],0%
same,%Inh,[13],0%
same,%Inh,[14],19%
same,%Inh,[15],0%
same,%Inh,[16],10%
NCCNS(=O)(=O)c1ccc(-c2ccnc3[nH]ccc23)cc1 [GSK977617],%Inh,[1]; 1 µM,67% and 57%
same,%Inh,[2],0%
same,%Inh,[3]; 1 µM,9% and 0%
same,%Inh,[4]; 1 µM,22% and 1%
same,%Inh,[5]; 1 µM,3% and 0%
same,%Inh,[6],0%
same,%Inh,[7],0%
same,%Inh,[8]; 1 µM,2% and 0%
same,%Inh,[9],0%
same,%Inh,[10]; 1 µM,0% and 6%
same,%Inh,[11]; 1 µM,32% and 21%
same,%Inh,[12]; 1 µM,77% and 66%
same,%Inh,[13]; 1 µM,15% and 10%
same,%Inh,[14]; 1 µM,88% and 83%
same,%Inh,[15]; 1 µM,60% and 36%
same,%Inh,[16]; 1 µM,50% and 38%
COc1cc2c(cc1OC[C@@H](O)CO)ncc1c3ccc(C#N)cc3[nH]c21,%Inh,[1],78%
same,%Inh,[2],49%
same,%Inh,[3],21%
same,%Inh,[4],0%
same,%Inh,[5],0%
same,%Inh,[6],0%
same,%Inh,[7],0%
same,%Inh,[8],1%
same,%Inh,[9],0%
same,%Inh,[10],0%
same,%Inh,[11],0%
same,%Inh,[12],0%
same,%Inh,[13],0%
same,%Inh,[14],0%
same,%Inh,[15],15%
same,%Inh,[16],0%
Cc1cccc(-c2nc(Nc3ccc4ncsc4c3)c3ccccc3n2)n1 [GW867588],%Inh,[1],7%
same,%Inh,[2],0%
same,%Inh,[3],0%
same,%Inh,[4],20%
same,%Inh,[5],35%
same,%Inh,[6],15%
same,%Inh,[7],0%
same,%Inh,[8],2%
same,%Inh,[9],0%
same,%Inh,[10],0%
same,%Inh,[11],0%
same,%Inh,[12],12%
same,%Inh,[13],0%
same,%Inh,[14],0%
same,%Inh,[15],0%
same,%Inh,[16],19%
c1ccc(-c2cc(-c3c[nH]nc3-c3ccccn3)ccn2)cc1 [GW576604],%Inh,[1],23%
same,%Inh,[2],0%
same,%Inh,[3],0%
same,%Inh,[4],0%
same,%Inh,[5],37%
same,%Inh,[6],0%
same,%Inh,[7],0%
same,%Inh,[8],42%
same,%Inh,[9],0%
same,%Inh,[10],1%
same,%Inh,[11],12%
same,%Inh,[12],0%
same,%Inh,[13],0%
same,%Inh,[14],0%
same,%Inh,[15],14%
same,%Inh,[16],0%
CNc1ncnc2[nH]ncc12 [SKF-18355],%Inh,[1],0%
same,%Inh,[2],34%
same,%Inh,[3],11%
same,%Inh,[4],0%
same,%Inh,[5],4%
same,%Inh,[6],0%
same,%Inh,[7],4%
same,%Inh,[8],40%
same,%Inh,[9],0%
same,%Inh,[10],0%
same,%Inh,[11],10%
same,%Inh,[12],0%
same,%Inh,[13],0%
same,%Inh,[14],4%
same,%Inh,[15],0%
same,%Inh,[16],0%
COc1ccc(Nc2nccc(N3CCC(NC(=O)Nc4cccc(C(C)=O)c4)C3)n2)cc1 (stereo not shown) [GSK1379731],%Inh,[1],0%
same,%Inh,[2],0%
same,%Inh,[3],0%
same,%Inh,[4],7%
same,%Inh,[5],0%
same,%Inh,[6],0%
same,%Inh,[7],0%
same,%Inh,[8],11%
same,%Inh,[9],0%
same,%Inh,[10],0%
same,%Inh,[11],11%
same,%Inh,[12],0%
same,%Inh,[13],0%
same,%Inh,[14],0%
same,%Inh,[15],15%
same,%Inh,[16],0%
COc1ccc(Nc2ncc(C#N)c(Nc3ccccc3C(N)=O)n2)cc1N1CCN(C)CC1.Cl [GSK1558669],%Inh,[1],97.2%
same,%Inh,[2],100%
same,%Inh,[3],100%
same,%Inh,[4],99.2%
same,%Inh,[5],33%
same,%Inh,[6],33%
same,%Inh,[7],0%
same,%Inh,[8],0%
same,%Inh,[9],0%
same,%Inh,[10],0%
same,%Inh,[11],52%
same,%Inh,[12],8%
same,%Inh,[13],63%
same,%Inh,[14],0%
same,%Inh,[15],95.7%
same,%Inh,[16],97.3%
